# Test results as given in the supplement of paper PMC8728848.
# About 410 targets per protein were measured; listed, in parts, are those with the strongest signals and a random draw of the rest.
# Experiments:
# Test in all cases: glycan array binding signal (z-score within array); higher = stronger binding
# Conditions in all cases: glycan notation: IUPAC condensed, linker removed
# [1] = target: GalNAc(a1-3)GalNAc(b1-3)Gal(a1-4)Gal(b1-4)Glc
# Procedure, shortened: (§1)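 Negative Z-scores can be read as non-binding. The Z-score is calculated within each array and then averaged across arrays of one protein sequence at different concentrations or buffers and across linkers. Arrays, 3228 in all, were curated from the Consortium for Functional Glycomics database and kept only where the protein sequence was available.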
# [2] = target: GalNAc(a1-3)GalNAc(b1-3)Gal(a1-4)Gal(b1-4)GlcNAc
# Procedure, shortened: as §1
# GalNAc(b1-3)GalNAc = target: GalNAc(b1-3)GalNAc
# Procedure, shortened: as §1
# Glc(b1-4)Glc = target: Glc(b1-4)Glc
# Procedure, shortened: as §1
# GlcA(b1-6)Gal = target: GlcA(b1-6)Gal
# Procedure, shortened: as §1
# [3] = target: GlcNAc(a1-3)Gal(b1-4)GlcNAc
# Procedure, shortened: as §1
# [4] = target: GlcNAc(a1-4)Gal(b1-4)GlcNAc(b1-3)Gal(b1-4)GlcNAc
# Procedure, shortened: as §1
# [5] = target: GlcNAc(a1-4)Gal(b1-4)GlcNAc(b1-3)Gal(b1-4)GlcNAc(b1-3)Gal(b1-4)GlcNAc
# Procedure, shortened: as §1
# [6] = target: GlcNAc(a1-6)Gal(b1-4)GlcNAc
# Procedure, shortened: as §1
# [7] = target: GlcNAc(b1-3)Gal(b1-4)GlcNAc(b1-3)Gal(b1-4)GlcNAc(b1-2)Man(a1-3)[GlcNAc(b1-3)Gal(b1-4)GlcNAc(b1-3)Gal(b1-4)GlcNAc(b1-2)Man(a1-6)]Man(b1-4)GlcNAc(b1-4)[Fuc(a1-6)]GlcNAc
# Procedure, shortened: as §1
# Kdn(a2-3)Gal(b1-3)GalNAc = target: Kdn(a2-3)Gal(b1-3)GalNAc
# Procedure, shortened: as §1
# Kdn(a2-3)Gal(b1-4)Glc = target: Kdn(a2-3)Gal(b1-4)Glc
# Procedure, shortened: as §1
# Kdn(a2-6)Gal(b1-4)GlcNAc = target: Kdn(a2-6)Gal(b1-4)GlcNAc
# Procedure, shortened: as §1
# Man(a1-2)Man(a1-3)Man = target: Man(a1-2)Man(a1-3)Man
# Procedure, shortened: as §1
# [8] = target: Neu5Ac(a2-3)Gal(b1-4)GlcNAc6S
# Procedure, shortened: as §1
# [9] = target: Neu5Ac(a2-3)Gal(b1-4)[Fuc(a1-3)]GlcNAc(b1-3)Gal(b1-4)[Fuc(a1-3)]GlcNAc(b1-3)Gal(b1-4)[Fuc(a1-3)]GlcNAc
# Procedure, shortened: as §1
# [10] = target: Neu5Ac(a2-6)Gal(b1-4)GlcNAc(b1-2)Man(a1-3)[Man(a1-6)]Man(b1-4)GlcNAc(b1-4)GlcNAc
# Procedure, shortened: as §1
# [11] = target: Neu5Ac(a2-6)Gal(b1-4)GlcNAc(b1-2)Man(a1-6)Man(b1-4)GlcNAc(b1-4)GlcNAc
# Procedure, shortened: as §1
# [12] = target: Neu5Ac(a2-6)Gal(b1-4)GlcNAc(b1-2)Man(a1-6)[GlcNAc(b1-2)Man(a1-3)]Man(b1-4)GlcNAc(b1-4)GlcNAc
# Procedure, shortened: as §1
# [13] = target: Neu5Ac(a2-6)Gal(b1-4)GlcNAc(b1-3)Gal(b1-4)GlcNAc(b1-6)[Gal(b1-3)]GalNAc
# Procedure, shortened: as §1
# [14] = target: Neu5Ac(a2-6)Gal(b1-4)GlcNAc(b1-3)Gal(b1-4)[Fuc(a1-3)]GlcNAc(b1-3)Gal(b1-4)[Fuc(a1-3)]GlcNAc
# Procedure, shortened: as §1
# [15] = target: Neu5Ac(a2-6)Gal(b1-4)GlcNAc(b1-3)[Neu5Ac(a2-6)Gal(b1-4)GlcNAc(b1-6)]GalNAc
# Procedure, shortened: as §1
# [16] = target: Neu5Ac(a2-6)Gal(b1-4)GlcNAc(b1-6)[Gal(b1-3)]GalNAc
# Procedure, shortened: as §1
# [17] = target: Neu5Ac(a2-6)GalNAc(b1-4)GlcNAc6S
# Procedure, shortened: as §1
# [18] = target: Neu5Ac(a2-8)Neu5Ac(a2-3)Gal(b1-3)GalNAc(b1-4)[Neu5Ac(a2-8)Neu5Ac(a2-3)]Gal(b1-4)Glc
# Procedure, shortened: as §1
# Neu5Gc(a2-3)Gal(b1-4)Glc = target: Neu5Gc(a2-3)Gal(b1-4)Glc
# Procedure, shortened: as §1
binder,measurement,setting,value
"HPAIIITrx (Helix pomatia), Q1KM18 (protein) MLFVTIISLGLLAIVHGQCALKTIAFSAAIDREQTFDANQVVIYDIVITNHGNAYDNSTGLFTAPVDGMYSFQLNLLTIKEKEGWLELVHNGQLKVSVYAKQDSTYDSSSNSVIIKMKEGDRVNVRAHKKSGLFGRDDELYNTFSGHFLSGL",glycan array binding signal (z-score),[1],5.39
same,glycan array binding signal (z-score),[2],4.56
same,glycan array binding signal (z-score),GalNAc(b1-3)GalNAc,-0.254
same,glycan array binding signal (z-score),Glc(b1-4)Glc,-0.122
same,glycan array binding signal (z-score),GlcA(b1-6)Gal,-0.196
same,glycan array binding signal (z-score),[3],0.416
same,glycan array binding signal (z-score),[4],1.69
same,glycan array binding signal (z-score),[5],2.06
same,glycan array binding signal (z-score),[6],-0.341
same,glycan array binding signal (z-score),[7],-0.228
same,glycan array binding signal (z-score),Kdn(a2-3)Gal(b1-3)GalNAc,-0.152
same,glycan array binding signal (z-score),Kdn(a2-3)Gal(b1-4)Glc,0.214
same,glycan array binding signal (z-score),Kdn(a2-6)Gal(b1-4)GlcNAc,-0.263
same,glycan array binding signal (z-score),Man(a1-2)Man(a1-3)Man,-0.321
same,glycan array binding signal (z-score),[8],-0.337
same,glycan array binding signal (z-score),[9],0.089
same,glycan array binding signal (z-score),[10],-0.533
same,glycan array binding signal (z-score),[11],-0.31
same,glycan array binding signal (z-score),[12],-0.492
same,glycan array binding signal (z-score),[13],-0.292
same,glycan array binding signal (z-score),[14],-0.392
same,glycan array binding signal (z-score),[15],-0.408
same,glycan array binding signal (z-score),[16],-0.3
same,glycan array binding signal (z-score),[17],-0.278
same,glycan array binding signal (z-score),[18],-0.38
same,glycan array binding signal (z-score),Neu5Gc(a2-3)Gal(b1-4)Glc,-0.237
